aSyn 5UTR act – Activators via SNCA 5'UTR binding, MLPCN; actives 7.1% (n = 300,000); AID 1814, 2009; activity score, % (tested at 7.5 µM), hits read low; alpha-synuclein 5'UTR reporter, activators screen; in the data active = activity score below about -60%
Active calls of the source: *. Not all results are given here.

How did CN(C)C(=O)c1cc(-c2ccccc2)no1 do in these assays?
aSyn 5UTR act: -80*

What do the screens show for `O=[N+]([O-])c1ccc(O)c(C=Nc2ccc3c(c2)OCO3)c1`?
aSyn 5UTR act: -86*

Results for NNC(=O)c1cc2sccc2s1 ?
aSyn 5UTR act: -80*

Results for O=C(/C=C\Nc1ccc2c(c1)OCO2)c1ccc2c(c1)OCO2 ?
aSyn 5UTR act: -175*

Results for COc1cc(/C=C2/C(=N)N3C(c4ccccc4)=CSC3=NC2=O)ccc1OCC(=O)O ?
aSyn 5UTR act: -68*

Results for COc1ccc(Sc2cnn(-c3ccccc3)c(=O)c2Cl)cc1 ?
aSyn 5UTR act: -73*

What do the screens show for `CCOc1ccc(C(=O)c2cc([N+](=O)[O-])ccc2N2CCOCC2)cc1`?
aSyn 5UTR act: 79

What do the screens show for `Cc1ccc(C(=O)Nc2cccc(-c3ccc(N4CCOCC4)nn3)c2)cc1`?
aSyn 5UTR act: -70*

How did O=C(CCl)N1c2ccccc2SCC1c1ccccc1 (configuration not stated) do in these assays?
aSyn 5UTR act: -64*

Results for CC(C)c1ccc(NC(=O)c2sccc2-n2cccc2)cc1 ?
aSyn 5UTR act: -146*

Results for COc1cccc(-c2cc(C(=O)N3CCCCC3C)no2)c1 (configuration not stated) ?
aSyn 5UTR act: -162*

Results for CC1(C)Cc2nc3sc4c(SCC(=O)NCc5ccccc5)ncnc4c3cc2CO1 ?
aSyn 5UTR act: 64

Results for Cn1c(SCc2ccccc2)nnc1-c1ccc2c(c1)OCO2 ?
aSyn 5UTR act: -192*

What do the screens show for `O=C(Nc1ccc(C(F)(F)F)cn1)Nc1cccs1`?
aSyn 5UTR act: -76*

Results for COc1ccc(N/C=C\C(=O)c2ccc(Br)cc2)cc1OC ?
aSyn 5UTR act: -108*

How did COCCCNC(=O)CCC(=O)Nc1ccc2nc(N3CCOCC3)cc(C)c2c1 do in these assays?
aSyn 5UTR act: -86*

How did Cn1cc(Br)c(C(=O)Nc2sc3c(c2C(N)=O)CCC3)n1 do in these assays?
aSyn 5UTR act: -95*

What do the screens show for `CCc1ccc(-c2cc(C(=O)Nn3cnnc3)c3ccccc3n2)cc1`?
aSyn 5UTR act: 74

Results for O=C(Nc1ccc(Br)cn1)c1cccc(-c2cc3ccccc3oc2=O)c1 ?
aSyn 5UTR act: -112*

How did C=C(C)C1CC=C(C)/C(=N/NC(=O)c2cccs2)C1 (configuration not stated) do in these assays?
aSyn 5UTR act: -124*

Results for Cc1ccc(-c2csc(NC(=O)c3ccccc3F)c2C(=O)O)cc1 ?
aSyn 5UTR act: -102*

What do the screens show for `COc1cc(CNc2ccccc2SC)ccc1O`?
aSyn 5UTR act: -72*

Results for Cc1c(CCC(=O)N[C@@H](C)C(=O)O)c(=O)oc2cc3oc4c(c3cc12)CCCC4 ?
aSyn 5UTR act: 71

What do the screens show for `Cc1ccc(C(=O)O/N=C(\N)c2ccccc2)c(Cl)c1`?
aSyn 5UTR act: 85

Results for Clc1cccc(/C=N\Nc2nccs2)c1 ?
aSyn 5UTR act: -168*

What do the screens show for `CC(C)C1Oc2ccccc2C(=O)N(CC(=O)c2ccc3c(c2)OCCO3)C1=O` (configuration not stated)?
aSyn 5UTR act: -224*

Results for Cc1nn(-c2ccccc2)c(C)c1C(=O)OCC(=O)N(C)C1CCS(=O)(=O)C1 (configuration not stated) ?
aSyn 5UTR act: -90*

What do the screens show for `COc1ccc(-c2nc3cc(C)ccn3c2NCc2ccc3c(c2)OCO3)cc1`?
aSyn 5UTR act: -112*

Results for COC(=O)/C(C#N)=C/c1c[nH]c2ccccc12 ?
aSyn 5UTR act: -96*

What do the screens show for `COc1cc(NC(=O)c2ccc3c(c2)OCO3)c2ncccc2c1`?
aSyn 5UTR act: -66*

Results for Cc1ccc2c(c1)Cc1nc3ccccc3nc1-2 ?
aSyn 5UTR act: 71

What do the screens show for `Cc1nn(C)c(=O)n1-c1ccc(OCc2ccccc2)cc1`?
aSyn 5UTR act: -104*

How did O=C(Nc1scc(-c2ccc(F)cc2)c1C(=O)O)c1ccco1 do in these assays?
aSyn 5UTR act: -77*

How did O=C(/C=C/c1ccccc1Cl)Nc1cccnc1 do in these assays?
aSyn 5UTR act: -150*

How did Cc1ccc(-c2ccc(SCC(=O)c3ccccc3)nn2)cc1 do in these assays?
aSyn 5UTR act: -65*

What do the screens show for `COc1cccc(Nc2ncnc3sccc23)c1`?
aSyn 5UTR act: -118*

How did CCOC(=O)c1c(C)[nH]c(C(=O)N/N=C\c2ccccc2Cl)c1C do in these assays?
aSyn 5UTR act: -64*

How did Cc1cc2nc(-c3ccc(SCC(=O)Nc4ccc(S(=O)(=O)NC5CC5)cc4)nc3)[nH]c2cc1C do in these assays?
aSyn 5UTR act: -116*

Results for O=C(Nc1nnc(-c2cccc(F)c2)s1)Nc1ccccc1F ?
aSyn 5UTR act: -98*

How did CC(C)(C)c1ccc(-c2nc(N)nc(N)n2)cc1 do in these assays?
aSyn 5UTR act: -89*

How did O=C(c1ccc(COc2ccc3c(c2)CCC3)o1)N1CCN(c2ccccc2)CC1 do in these assays?
aSyn 5UTR act: -73*

How did CN(C(=O)COC(=O)c1ccc(Cl)cc1N)C1CCCCC1 do in these assays?
aSyn 5UTR act: -82*

Source: PubChem BioAssay (Broad Institute)
